SMILES strings stand for the structures. The campaign covered roughly 340,000 compounds. About 1,000 (0.29%) were called active. Rule as the data show it: inconclusive = inhibition above about 27% without an active follow-up result; inactive = below that. These entries were drawn from the full list. Measured potencies and affinities stand elsewhere.

This experiment can be described thus: NS1A inhibition, H1N1 influenza, cell based functional assay (AID 504329). The following applies: percent inhibition, at 12.5 µM, active compounds read high.
Regarding `Cc1ccc(S(=O)(=O)N2CCCC2C(=O)OCc2ccccc2)cc1` (stereo unspecified), the inhibition (in general, the relative decrease from the control value, in per cent) was 1.42% (inactive).
For `COc1ccc(C(Nc2cc(C)ccn2)c2ccc3ccc(C)nc3c2O)cc1` (stereo unspecified) the value was 7.32% (inactive); for `Oc1c(C(Nc2cccc(C(F)(F)F)c2)c2cccnc2)ccc2cccnc12` (stereo unspecified), -1.29% (inactive); for `Cc1ccnc(NC(c2ccccc2)c2ccc3cccnc3c2O)c1` (stereo unspecified), 7.45% (inactive).
For `Cc1ccc2ccc(C(Nc3ccccn3)c3ccccc3)c(O)c2n1` (stereo unspecified) the value was 32.6% (inactive); for `Oc1ccccc1C(Nc1nccs1)c1ccc2cccnc2c1O` (stereo unspecified), 21.5% (inactive).
The same measure for `Cc1cc(NC(c2ccc(Cl)cc2)c2ccc3cccnc3c2O)no1` (stereo unspecified): -17.5% (inactive).
As for `COc1ccccc1NC(c1cccnc1)c1ccc2cccnc2c1O` (stereo unspecified), the inhibition was 17.3% (inactive).
For `Cc1ccc2ccc(C(Nc3cccc(C(F)(F)F)c3)c3cccnc3)c(O)c2n1` (stereo unspecified) the value was 11.9% (inactive).
The same measure for `CC(C)CNC(=O)COc1cccc(C(=O)NCc2ccccc2)c1`: -16.8% (inactive); for `O=C(CN1C(=O)c2cccc3cccc1c23)NCc1cccnc1`: -7.77% (inactive); for `Cc1cc(S(=O)(=O)Nc2ccc(N3CCOCC3)cc2)ccc1Br`: 9.89% (inactive).
The same measure for `Cc1ccc(-n2nc3c(=O)n(CCCC(=O)NCc4cccc(F)c4)nc(C)c3c2C)cc1`: 4.12% (inactive).
Turning to `Cc1c2cnn(CC(=O)NCCN3CCOCC3)c(=O)c2c(C)n1Cc1ccccc1`, the inhibition is 7.12% (inactive).
The same measure for `Cc1ccc(Nc2nc(N)nc(CSc3nnnn3-c3ccccc3)n2)cc1`: -1.1% (inactive); for `COc1cccc(CN(C)C(=O)c2ccc(NS(=O)(=O)c3ccc4[nH]c(=O)[nH]c4c3)cc2)c1OC`: -3.23% (inactive); for `CC(C(=O)Nc1cccc(S(=O)(=O)N2CCOCC2)c1)N1CCN(C/C=C/c2ccccc2)CC1` (stereo unspecified): -4.15% (inactive).
For `CCOC(=O)Cc1csc(NS(=O)(=O)c2ccc(NC(C)=O)cc2)n1` the value was -2.56% (inactive); for `O=C(O)c1ccc(NC2=C/C(=N/S(=O)(=O)c3ccccc3)c3ccccc3C2=O)cc1`, 15.2% (inactive).
For `CCc1ccc(S(=O)(=O)/N=C2\C=C(Nc3cccc(C(=O)O)c3)C(=O)c3ccccc32)cc1` the value was 24.6% (inactive); for `Cc1ccc(S(=O)(=O)/N=C2\C=C(Nc3cccc(C(=O)O)c3)C(=O)c3ccccc32)c(C)c1`, 25.4% (inactive).
For `Cc1cc(C)c(S(=O)(=O)/N=C2\C=C(NS(=O)(=O)c3ccccc3)C(=O)c3ccccc32)c(C)c1`, the inhibition was 0.45% (inactive).
The same measure for `O=C(COC(=O)c1c(F)cccc1F)Nc1ccc(N2CCCCC2)cc1`: -4.21% (inactive); for `CCOc1ccc(-n2c(SCc3cc(=O)oc4cc(C)c(C(C)C)cc34)nnc2-c2cccnc2)cc1`: 2.59% (inactive); for `COc1ccc(C2CC3(CC(C)(C)NC(SC)=N3)Oc3cc(O)cc(C)c32)cc1` (stereo unspecified): 2.74% (inactive).
The same measure for `CCCN1CCC(NC(=O)C2CCCCC2C(=O)O)CC1` (stereo unspecified): -9.23% (inactive); for `CC(c1ccon1)N(C)C(=O)c1ccc(OC2CCN(C(=O)C3CC3)CC2)cc1` (stereo unspecified): 1.15% (inactive).
For `CC(=O)c1ccc(N=c2scc(C)n2C(C)C)cc1` the value was 2.71% (inactive).
With `CCN(CC)c1ccc(C=NN2CCCCCC2)cc1`, the inhibition was 1.15% (inactive).
For `Clc1ccc(/C=N/N2CCCCC2)cc1` the value was 10.3% (inactive); for `COc1ccc(CNCC2COc3ccccc3O2)cc1` (stereo unspecified), -2.36% (inactive); for `O=C(CC1C[C@H](C(=O)N2CCCCC2)[C@@]2(CCc3ccccc3)c3[nH]c4ccccc4c3CCN2C1=O)NCCCn1ccnc1` (stereo partly specified), -10.1% (inactive).
For `CCN1/C(=C2\OC(=S)N(C)C2=O)C=Cc2ccccc21`, the inhibition was 4.12% (inactive).
The same measure for `COCCN1C(=O)/C(=C2/C(=O)N(CC(=O)Nc3ccccc3Cl)c3ccccc32)SC1=S`: 1.06% (inactive); for `CCN1C(=C2C(=O)c3ccccc3C2=O)C=Cc2ccccc21`: -0.12% (inactive); for `CN1C(=O)/C(=C2/C=Cc3ccccc3N2CCCS(=O)(=O)O)SC1=S`: 8.55% (inactive).
For `CCN1C(=O)/C(=C2\C=Cc3ccccc3N2CC)OC1=S` the value was 20.4% (inactive).
In the case of `CCN1C(=O)/C(=C2\SC(=S)N(NC(=O)c3ccccc3O)C2=O)c2ccccc21`, the inhibition is -6.27% (inactive).
The same measure for `CCN1/C(=C2/SC(=S)N(C)C2=O)C=Cc2cc(C)ccc21`: 9.87% (inactive).
For the compound `CCCN1/C(=C2/SC(=S)N(CC)C2=O)C=Cc2ccccc21`, the inhibition is -4.1% (inactive).
For the compound `CC(SCc1ccccc1)C(=O)Nc1ccccc1F` (stereo unspecified), the inhibition is 4.17% (inactive).
The same measure for `N#Cc1c(Sc2ncc(C(F)(F)F)cc2Cl)nsc1C/C=N\OCc1ccccc1Br`: -7.95% (inactive); for `Cn1nc(C(C)(C)C)cc1C(=O)NNC(=O)c1ccc(C(F)(F)F)cc1`: -21.4% (inactive).
The same measure for `O=C(NNc1cccc(Cl)n1)c1ccccc1CC[N+](=O)[O-]`: -1.98% (inactive); for `CCn1nc(NS(=O)(=O)c2ccc([N+](=O)[O-])cc2)c2cc3ccccc3nc21`: 4.22% (inactive); for `CCC(C)(C)C1CCC2(CC1)NC(=O)N(CC(=O)N(C)Cc1ccc3c(c1)OCCO3)C2=O` (stereo unspecified): -14.3% (inactive).
For `CCN1C(=O)/C(=c2\o/c(=C3\C=Cc4ccccc4N3CC)c(=O)n2CC)SC1=S` the value was 19.6% (inactive).
As for `CCN1/C(=C2\C(=O)N(C)C(=S)N2C)C=Cc2ccccc21`, the inhibition is 6.98% (inactive).
For `O=C(NCCO)Nc1ccc(Cl)cc1` the value was 0.44% (inactive).
With `Cc1ccc(S(=O)(=O)CCC(=O)Nc2nccs2)cc1`, the inhibition was 6.51% (inactive).
In the case of `O=C(Cc1c[nH]c2ccccc12)NNCc1ccc(N(CCCl)CCCl)cc1`, the inhibition is 14.4% (inactive).
The same measure for `O=C(O)c1ccc(N=Nc2c(O)[nH]c3ccccc23)cc1`: -7.55% (inactive).
As for `Oc1[nH]c2ccccc2c1N=Nc1ccc(F)cc1`, the inhibition was -3.37% (inactive).
Consider `O=C(Cc1ccc(Cl)c(Cl)c1)N1CCOCC1`, for which the inhibition was -9.69% (inactive).
Consider `O=C(N/N=C\c1cc2c(cc1[N+](=O)[O-])OCO2)c1cccs1`, for which the inhibition is -1.36% (inactive).
The same measure for `Cc1cc([N+](=O)[O-])cc(/C=N\NC(=O)C2COc3ccccc3O2)c1O` (stereo unspecified): 19.3% (inactive).
As for `O=C(N/N=C/c1cccc([N+](=O)[O-])c1O)C(O)(c1ccccc1)c1ccccc1`, the inhibition is -8.83% (inactive).
For `O=C(N/N=C/c1ccccc1[N+](=O)[O-])c1cccs1` the value was -0.41% (inactive); for `Cc1ccc(C(=O)N/N=C\c2ccccc2[N+](=O)[O-])cn1`, 4.04% (inactive).
For `Cc1cc(C(=O)N/N=C/c2cc(Cl)cc([N+](=O)[O-])c2O)n[nH]1` the value was -7.04% (inactive).
For the compound `CCNC(=S)N(Cc1ccc2c(c1)OCO2)C1CC(=O)N(c2ccc(OC)cc2)C1=O` (stereo unspecified), the inhibition was -4.24% (inactive).
The same measure for `O=C(NCCN1CCOCC1)C(=O)NCc1ccco1`: -2.57% (inactive); for `CC1CCC(NC(=O)CSc2nncs2)CC1` (stereo unspecified): 1.05% (inactive).
With `Cc1cc2nc(-c3ccc(SCC(=O)Nc4ccc(S(=O)(=O)NC5CC5)cc4)nc3)[nH]c2cc1C`, the inhibition was -2.72% (inactive).
The same measure for `C=CCOc1ccccc1/C=C/C(=O)O`: 1.54% (inactive); for `CC(=O)c1ccc(N(C)C)c2c(N(C)C)cccc12`: -6.19% (inactive).
On to `CN(C)c1cccc2c(/C=N/O)ccc(N(C)C)c12`, for which the inhibition is 5.22% (inactive).
The same measure for `Cc1nn(-c2ccccc2)c2c1C(c1ccccc1)C(C#N)=C(N)O2` (stereo unspecified): -4.13% (inactive); for `Cc1ccc(-n2nc(C)c3c2OC(N)=C(C#N)C3c2ccco2)cc1` (stereo unspecified): 15.8% (inactive); for `Cc1nn(-c2ccccc2)c2c1C(c1cccs1)C(C#N)=C(N)O2` (stereo unspecified): 11.8% (inactive).
The same measure for `Cc1ccc(-n2nc(C)c3c2OC(N)=C(C#N)C3c2ccncc2)cc1` (stereo unspecified): -2% (inactive).

The values above are taken from PubChem BioAssay AID504329 (Southern Research Specialized Biocontainment Screening …, 2011).
